# Out of some 310,000 compounds screened, about 3,800 (1.2%) were called active.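 The calls were made as follows: active = ratio B-score over 3 SD below the library mean, with starting fluorescence within 5 SD of its mean; inactive = the rest, inconclusive results apart.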 What follows is part of a selection rich in actives, with near analogues and random picks from the rest.
# Target: Potassium channel subfamily K member 9 (Homo sapiens) (UniProt Q9NPC2)
# Test: KCNK9 potassium channel inhibitors, primary screen, HEK293 cells, thallium flux (AID 488922);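 as to B-score: negative B-score means less thallium flux so channel inhibition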
# Conditions: HEK293 KCNK9, FluxOR thallium flux fluorescence, at 10 µM; hits give low values
# Chain of Potassium channel subfamily K member 9 (Homo sapiens) (Q9NPC2 whole entry, looked up): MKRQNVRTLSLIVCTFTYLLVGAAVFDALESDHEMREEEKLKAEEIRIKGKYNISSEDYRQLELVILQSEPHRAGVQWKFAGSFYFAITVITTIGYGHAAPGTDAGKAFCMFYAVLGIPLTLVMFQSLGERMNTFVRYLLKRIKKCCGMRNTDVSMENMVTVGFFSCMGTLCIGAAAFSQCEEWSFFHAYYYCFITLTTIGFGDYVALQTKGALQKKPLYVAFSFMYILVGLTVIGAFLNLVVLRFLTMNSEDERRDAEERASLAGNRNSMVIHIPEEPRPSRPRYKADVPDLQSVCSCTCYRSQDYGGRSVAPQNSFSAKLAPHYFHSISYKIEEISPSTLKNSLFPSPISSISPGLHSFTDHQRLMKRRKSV
row,SMILES,B-score
1,COC(=O)C1=C(c2cc3ccccc3s2)C[C@@H]2CC[C@H]1N2C(=O)NC(C)C,inactive
2,CCOP(=S)(OCC)C(O)CCCCCn1c(=O)c(F)cn(C2CCCO2)c1=O (stereo not given),inactive
3,CCOC(=O)C1SC2(C(F)(F)C(F)F)CC1(O)c1c(c(OC)c3occc3c1OC)O2 (stereo not given),-8.55 (active)
4,CCCCn1c(O)c(C(CC)=NCc2ccco2)c(=O)[nH]c1=O,inactive
5,CC(C)(C)c1ccc(CN2C(=O)CN=C(c3ccccc3)c3ccccc32)cc1,-12.7 (active)
6,CCOC(=O)c1c(C)c(C(=O)N2CCC3(CC2)OCCO3)c(C)n1CC,inactive
7,COc1cc(Cn2c(N)c(C(=O)NCc3ccco3)c3nc4ccccc4nc32)cc(OC)c1OC,inactive
8,CCC(=NCCCO)c1c(O)n(-c2ccc(OC)cc2)c(=O)[nH]c1=O,inactive
9,CC1=C2C(=O)C3C(CC=C4CC(OC5OC(O)C(O)C(O)C5CO)CCC43C)C2CCC12OC1CC(C)CNC1C2C (stereo not given),inactive
10,CCN1CCN(c2nc3c(c(=O)[nH]2)CCC3)CC1,inactive
11,CCCCCCCCCCCCn1ccc(=N)cc1,-10.8 (active)
12,CN(C)CC1CCCCC1OC(=O)c1ccc(Cl)c(Cl)c1 (stereo not given),inactive
13,O=C(O)CCn1cc(C=C2C(=O)NC(=S)NC2=O)c(-c2cccc(Br)c2)n1,inactive
14,CCN(CC)C(=O)Oc1ccc(NC(=O)N2CCOCC2)cc1,inactive
15,O=C1CC(=O)N(Cc2ccccc2)C(=O)N1CCCCCCN1C(=O)CC(=O)N(Cc2ccccc2)C1=O,inactive
16,CCCCCCN=C(CC)c1c(O)n(CCCC)c(=O)[nH]c1=O,-12.7 (active)
17,CCOP(=O)(OCC)C(NC(=O)c1ccc(OC)cc1)C(Cl)(Cl)Cl (stereo not given),inactive
18,NC(=O)Nc1cccc(C(F)(F)F)c1,inactive
19,C=CCN1C(=O)NC(=O)/C(=C/c2ccc(OCC(=O)Nc3ccc(C)cc3)cc2)C1=O,inactive
20,Cc1ccc(-c2nc3ccccc3c(=O)n2-c2ccc(Br)cn2)cc1,inactive

# From PubChem BioAssay AID488922 (Johns Hopkins Ion Channel Center, 2010)
